From PubChem BioAssay AID1063 (University of Pittsburgh Molecular Library Screening Center, 2008) come the findings set out here.

Out of some 200,000 compounds screened, about 18,000 (9%) were called active. The sample as a whole holds a higher share of actives than the screen did. A number with no mark means an inactive call. Rule as the data show it: active = inhibition above about 50%; inactive = the rest.

The assay can be described thus: Leishmania major promastigote growth inhibition, primary screen (AID 1063).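 Also: promastigotes grown with compound for 44 hours at 28 °C.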 As to conditions: Leishmania major promastigotes, resazurin fluorescence viability; at 10 µM; stronger effect = higher value. (The colour change of resazurin is a common sign of viable cells or microbes.)
With `Cc1cc(NC(=O)CSc2nnc(Nc3ccccc3F)s2)no1`, the inhibition (commonly the change of the read-out against control, counted positive when it falls) was 0.51%. In the case of `CCOC(=O)/C(C#N)=C/c1ccc(N2CCCCC2)cc1` it was -8.77%.

In the case of `O=C(NCCc1ccccc1)C1CCN(S(=O)(=O)c2ccc(Br)s2)CC1`, the inhibition was -1.73%. With `O=C(CCN1C(=O)c2ccccc2C1=O)NCCCn1ccnc1` the figure was -10.1%. In the case of `CC(C)(C)c1cnnn1-c1ccc([N+](=O)[O-])cc1` it was -0.24%. In the case of `CCn1c(SCC(=O)NCc2ccco2)nnc1-c1ccc(N)cc1` it was -3.78%; in that of `O=C(/C(=C/c1cccc(Cl)c1)c1nc2ccccc2[nH]1)c1ccccc1`, 101% (active); in that of `CS(=O)(=O)Nc1ccc(C2=NN(S(C)(=O)=O)C(c3cccs3)C2)cc1` (stereo not drawn), 0.6%.

For the molecule `Cc1sc(NC(=S)NC(=O)c2cccs2)nc1-c1ccc(CC(C)C)cc1`, the inhibition is -14.6%. In the case of `CCN(CC)S(=O)(=O)c1ccc(NC(=O)c2cccnc2Cl)c(NC(=O)c2cccnc2Cl)c1` it was -1.01%; in that of `COc1ccc(-c2cn3ccsc3n2)cc1`, 0.76%; in that of `CC(=O)Nc1ccc(/C(C)=N/NC(=O)CN(c2ccccc2Br)S(C)(=O)=O)cc1`, 50.5% (active).

As for `CCOC(=O)Cn1c(=O)oc2cc(S(=O)(=O)N(C)Cc3ccco3)ccc21`, the inhibition is 98.7% (active).

Take `COc1ccc(CCNC(=O)CCn2c(=O)c3ccccc3n(CC(=O)NCC3CCCO3)c2=O)cc1OC` (stereo not drawn): the inhibition is -3.03%. With `COc1ccccc1N1CCN(C(=O)c2ccc(Cl)c(S(=O)(=O)N3CCCC3)c2)CC1` the figure was 1.35%; with `CC1CCCCC1NC(=O)CO/N=C/c1ccc(OC(F)F)cc1` (stereo not drawn), 13.4%.

Consider `CC(=O)Nc1ccc(S(=O)(=O)Oc2ccc(/C=N/N=C3/NC(=O)C(CC(=O)O)S3)cc2)cc1` (stereo not drawn), for which the inhibition was -13.1%. With `Cc1ccc(NC(=O)c2oc3ccccc3c2C)c([N+](=O)[O-])c1` the figure was -2.37%. In the case of `O=C(Cn1c(-c2cscn2)nc2ccccc21)Nc1ccc(Cl)cc1` it was 16.4%; in that of `Cc1cc(C)nc(NS(=O)(=O)c2ccc(N/C=C\C(=O)c3cccs3)cc2)n1`, 4.34%. With `O=C(NN=C1CCC(=NNC(=O)c2cccnc2)CC1)c1cccnc1` the figure was -9.82%. With `O=C1c2ccccc2C(=O)N1CCC(O)C[N+](=O)[O-]` (stereo not drawn), the inhibition was -0.84%.

For the molecule `Cc1ccc(NC(=O)COc2ccc(-n3ccnc3)cc2)cc1Cl`, the inhibition is 86.5% (active). In the case of `CCC1SC(CC)C(=O)N(CC(=O)NC2CCCCC2)C1=O` (stereo not drawn) it was -5.41%; in that of `c1ccc2sc(NN=C3CCCC3)nc2c1`, 57% (active).

As for `COC(=O)c1sccc1NC(=O)c1cc(OC)c(OC)c(OC)c1`, the inhibition is 8.27%.

Take `COc1ccc(-n2c(C)cc(C(=O)CSc3nnc(-c4cccs4)o3)c2C)cc1`: the inhibition is -4.2%.

Turning to `CS(=O)(=O)c1ccc2nc(NC(=O)c3ccc(Cl)nc3)sc2c1`, the inhibition was 3.2%. With `N/C(=N\OC(=O)CCC1CCCCC1)c1ccccn1` the figure was -4.7%.

Consider `O=C1COc2ccc(C(=O)COC(=O)c3cccnc3Cl)cc2N1`, for which the inhibition was 11%.

Regarding `Cn1nnnc1SCC(=O)Nc1nc2ccccc2s1`, the inhibition was -3.39%. Regarding `CCCCOc1ccc(N(CC(=O)NC(C)C)C(=O)CCC(=O)Nc2ccccn2)cc1`, the inhibition is 0.57%.

Take `CC(C)(c1ccccc1)c1ccc(OCCN)cc1`: the inhibition is 51.4% (active). In the case of `COc1ccc(NS(=O)(=O)c2ccc(NC(C)=O)cc2)cc1OC` it was -3.17%; in that of `CCOc1cc2[nH]c(=O)n(Cc3ccc(C(=O)NCCCN4CCCC4=O)cc3)c(=O)c2cc1OCC`, -1.97%. As to `CC(C)(C)NC(=O)c1cccc(NC(=O)Cc2ccc(Br)cc2)c1`, the inhibition is 94.5% (active). With `Oc1cccc(C2c3[nH]c4ccccc4c3CCN2Cc2cnn(-c3ccccc3)c2)c1` (stereo not drawn) the figure was -0.63%; with `O=C(Nc1ccc2c(c1)CCC2)c1cccc(S(=O)(=O)N2CCN(c3ccc(F)cc3)CC2)c1`, 24.5%; with `COc1ccc(CCNc2ncnc3nc[nH]c23)cc1OC`, 5.03%. As to `O=C(NC(=S)Nc1ccc(S(=O)(=O)Nc2ncccn2)cc1)c1cccc(Br)c1`, the inhibition was -8.62%. With `O=C(CN1CCOCC1)Nc1c(Cl)cc(Cl)cc1Cl` the figure was -3.49%; with `O=C(NCCc1ccc(F)cc1)c1n[nH]c2ccccc12`, 3.08%. With `Cc1ccc(C(C)(C)C)c(OCCCCN2CCCC2)c1` the figure was 87.1% (active).

As for `CC(C)OCCCNC(=S)N1CCC(C(=O)c2ccc3c(c2)OCCO3)CC1`, the inhibition was -1.34%. In the case of `COC(=O)CNC(=O)c1ccccc1[N+](=O)[O-]` it was -1.1%. `Clc1cccc(-c2nc(NCC3CCCO3)c3ccccc3n2)c1` (stereo not drawn): the inhibition is 76.4% (active). As for `C=CCN1C(=O)C(O)(CC(=O)c2ccccn2)c2ccccc21` (stereo not drawn), the inhibition was 3.64%. In the case of `COc1ccc(-n2c(C)nc3c(cnn3-c3ccccc3)c2=O)cc1` it was -7.18%.

Consider `S=C(NCC1COc2ccccc2O1)Nc1ccc(Br)cc1` (stereo not drawn), for which the inhibition was -3.43%. In the case of `CCOc1ccc(S(=O)(=O)N2CCCCCC2)c2ccccc12` it was 14%; in that of `Cc1cc(Cl)ccc1OCCCC(=O)NCc1ccncc1`, -0.52%. For `O=C1c2ccccc2S(=O)(=O)N1CC(O)Cn1c2ccccc2c2ccccc21` (stereo not drawn), the inhibition was -4.57%.

For `CC(C)C(c1nnnn1C1CCCC1)N1CCN(c2ccccc2F)CC1` (stereo not drawn), the inhibition was 33%. With `c1ccc(-c2nc(NCc3ccco3)c3ccccc3n2)cc1` the figure was 66.3% (active).

For the molecule `Cc1ccc2nc(Nc3ncc4c(n3)CC(C)(C)CC4=O)nc(C)c2c1`, the inhibition was 9.71%.

`CCc1cc2c(=O)c(-c3ccc(F)cc3)c(C(F)(F)F)oc2cc1OCC(=O)O`: the inhibition is 0.79%. In the case of `CCOc1cccc2c1OC1(CCCCC1)N1N=C(c3cccnc3)CC21` (stereo not drawn) it was 57.3% (active); in that of `O=C(COC(=O)c1c2c(nc3ccccc13)CCCC2)c1ccc(Br)s1`, 96.8% (active); in that of `O=C(CO/N=C/c1ccccc1OC(F)F)NC1CCCC1`, 9.48%. With `NC1=NC2(CCCCC2)N(c2ccc(F)cc2F)C(N)=N1` the figure was -5.15%; with `O=C1CN(C(=O)COC(=O)c2cnc(Cl)c(Cl)c2)c2ccccc2N1`, -5.42%; with `C/C(CC(=O)Nc1ccc(C)cc1C)=N\NC(=O)C(C)C`, 13.4%. In the case of `S=C(NCc1cccs1)Nc1ccc(Cl)cc1` it was 10.1%. As for `Cc1cc(C(=O)COC(=O)C2CC2)c(C)n1-c1ccc(F)cc1`, the inhibition is -2.35%. With `FC(F)(F)c1cccc(N/N=C/c2ccccc2)c1` the figure was -13.1%.

On to `CCN(CC)C(=O)Oc1ccc(OC(=O)N(CC)CC)cc1`, for which the inhibition was -5.77%. In the case of `Cc1ccc(S(=O)(=O)N(Cc2ccc(Cl)cc2)c2ccccc2C(=O)NCc2cccnc2)cc1` it was 93.2% (active); in that of `COCCNC(=O)/C(C#N)=C/c1nc(N(C)C)n(-c2ccc(F)cc2)c1Cl`, 10.3%. Take `COc1ccc(S(=O)(=O)NCC2CCCN(C(=O)c3occc3C)C2)cc1` (stereo not drawn): the inhibition was -1.89%. In the case of `CC(=O)N1CCN(S(=O)(=O)c2c(F)cc(F)c(Cl)c2F)CC1` it was 0.83%. Consider `CC(O)c1nc2ccccc2n1Cc1ccc([N+](=O)[O-])cc1` (stereo not drawn), for which the inhibition is -2.56%. On to `COc1ccc(OC)c(C(=O)c2ccc(C(=O)N3CCN(Cc4csc(C)n4)CC3)cc2)c1`, for which the inhibition was -0.79%.

Take `CC(=O)N1c2ccccc2N(Cc2ccc([N+](=O)[O-])cc2)C(=O)C1(C)C`: the inhibition is 51.9% (active).

Take `C/C(=N\NC(=O)C(N)=O)c1ccc2c(c1)OCCO2`: the inhibition is -3.07%. In the case of `CC1CN(C2CCN(C(=O)COc3ccccc3)CC2)CC(C)O1` (stereo not drawn) it was 88.1% (active); in that of `Cc1cccc(NC(=S)NCCc2ccc(F)cc2)c1C`, 28.5%; in that of `Cc1cccc(N(CC(=O)N2CCOCC2)S(C)(=O)=O)c1`, 0.32%. In the case of `Cc1ccc(-c2nc3c(cnn3-c3ccccc3)c(=O)o2)cc1` it was -4.66%; in that of `COc1ccccc1N1CCN(C(=O)c2cn(-c3ccccc3)nc2-c2cccnc2)CC1`, 84.2% (active). With `Cc1c(-c2cccc(Cl)c2)nc2ccccc2c1C(=O)OCC(=O)N(C)C1CCS(=O)(=O)C1` (stereo not drawn) the figure was 30.9%. For `CC(=O)Nc1ccc(S(=O)(=O)Nc2nc(-c3ccc(C(C)(C)C)cc3)cs2)cc1`, the inhibition is 6.97%. In the case of `CCCCC(CC)CNC(=O)C(=O)C1C(=O)Nc2ccccc21` (stereo not drawn) it was -2.85%; in that of `O=C(Nc1cccc([N+](=O)[O-])c1)Nc1ccc(Cl)cn1`, -0.05%. With `Cc1csc(NC(=O)Nc2ccccc2[N+](=O)[O-])n1` the figure was 4.81%. With `CNC(=O)NC(=O)C(C)N1CCN(C/C=C/c2ccccc2)CC1` (stereo not drawn) the figure was 9.45%; with `O=C(NCc1ccccc1)C1=C[C@@H](C2CCCCC2)C[C@@H](OCc2ccc(CO)cc2)O1`, 50.2% (active).

On to `Cn1c(=O)c2c(nc(CN3CCOCC3)n2Cc2ccccc2)n(C)c1=O`, for which the inhibition was -4.56%. With `O=S(=O)(/N=C(/Nc1ccccc1)c1ccccc1)c1cccs1` the figure was 1.04%; with `COc1cccc(CNC(=O)Cc2csc(Nc3nc(=S)[nH]c4ccccc34)n2)c1`, 2.33%. In the case of `Cn1c(=N)n(CC(O)c2cccs2)c2ccccc21` (stereo not drawn) it was 1.42%; in that of `CCCCCc1ccc(-c2ccc(OCC)cc2)nc1`, -7.26%. In the case of `Cc1c(C2=CCN(S(=O)(=O)c3ccc(Cl)cc3)CC2)c2ccccc2n1C` it was 54.9% (active); in that of `O=C(CCc1ccccc1)Nc1ccc(NC(=O)C2CCCCC2)nc1`, 6.33%.

For `CC(C)(C)C(=O)N(Cc1ccccc1)c1ccccn1`, the inhibition is -4.68%. Turning to `COc1cccc2sc(Nc3nc(C)c(C(C)=O)s3)nc12`, the inhibition was 98.4% (active). With `CSc1nc2ccc(S(=O)(=O)N3CCc4ccccc43)cc2s1` the figure was 0.05%; with `CC(=O)c1sc(NC(=O)CCCOc2ccccc2C)nc1C`, -7.25%. As to `CCOC(=O)/C(N=Nc1cc(C(=O)O)cc(C(=O)O)c1)=C(\O)CCl`, the inhibition is 50% (active).
